# Reference: PMC7862700, “An all-to-all approach to the identification of sequence-specific readers for epigenetic DNA modifications on cytosine”
# Tests used:
# Assay in all cases: DAPPL (digital affinity profiling via proximity ligation, sequencing); 10 mM Tris-HCl pH 7.5, 50 mM NaCl, 1 mM DTT, 4% glycerol, room temperature, 30 min; GST-TFs on glutathione beads, 16-mer random dsDNA library, 0.1% formaldehyde crosslink after washing; high values mean tight binding
# [1] = biological target: T1, FLI1 (Homo sapiens, UniProt Q01543 1-452); conditions: protein: recombinant; tags: N-terminal GST; dsDNA, one strand shown
# T1 sequence: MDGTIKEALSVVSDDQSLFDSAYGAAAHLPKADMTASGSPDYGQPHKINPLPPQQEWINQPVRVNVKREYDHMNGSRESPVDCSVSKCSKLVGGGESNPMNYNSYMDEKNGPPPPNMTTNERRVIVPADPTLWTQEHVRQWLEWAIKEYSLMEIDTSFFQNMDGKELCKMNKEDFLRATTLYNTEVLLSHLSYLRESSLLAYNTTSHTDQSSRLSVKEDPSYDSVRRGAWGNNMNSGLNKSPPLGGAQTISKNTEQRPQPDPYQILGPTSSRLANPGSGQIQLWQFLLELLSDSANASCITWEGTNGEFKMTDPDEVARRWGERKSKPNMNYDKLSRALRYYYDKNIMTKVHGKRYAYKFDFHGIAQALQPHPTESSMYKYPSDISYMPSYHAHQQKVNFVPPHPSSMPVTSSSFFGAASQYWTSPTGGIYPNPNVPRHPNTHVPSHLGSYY
# Procedure, shortened: (§1)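 GST fusions of human transcription factors were expressed in yeast and captured with glutathione beads. Once given DNA barcodes and pooled alongside a tag-only sample, they were incubated for 30 min at room temperature with 200 nmole of a random double-stranded 16-mer DNA library in Tris/NaCl/DTT/glycerol buffer, then washed, crosslinked (0.1% formaldehyde), proximity-ligated, PCR-amplified and sequenced on an Illumina NextSeq500. The binding signal of each hexamer is its read frequency for a factor divided by its frequency for the tag-only sample.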
# [2] = biological target: T2, ELK1 (Homo sapiens, UniProt P19419 1-428); conditions: protein: recombinant; tags: N-terminal GST; dsDNA, one strand shown
# T2 sequence: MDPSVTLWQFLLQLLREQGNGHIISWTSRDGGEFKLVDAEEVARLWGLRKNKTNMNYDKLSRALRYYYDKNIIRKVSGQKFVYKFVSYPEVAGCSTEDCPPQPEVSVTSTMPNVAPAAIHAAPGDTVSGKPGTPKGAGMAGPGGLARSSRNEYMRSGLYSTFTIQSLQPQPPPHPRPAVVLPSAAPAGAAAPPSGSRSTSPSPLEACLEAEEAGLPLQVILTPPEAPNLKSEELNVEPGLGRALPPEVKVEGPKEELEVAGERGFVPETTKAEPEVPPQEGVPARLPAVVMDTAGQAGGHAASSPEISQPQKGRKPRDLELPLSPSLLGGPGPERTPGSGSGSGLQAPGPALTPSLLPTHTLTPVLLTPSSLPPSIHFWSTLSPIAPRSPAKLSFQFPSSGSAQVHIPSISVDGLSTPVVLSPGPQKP
# Procedure, shortened: as §1
# [3] = biological target: T3, GABPA (Homo sapiens, UniProt Q06546 1-454); conditions: protein: recombinant; tags: N-terminal GST; dsDNA, one strand shown
# T3 sequence: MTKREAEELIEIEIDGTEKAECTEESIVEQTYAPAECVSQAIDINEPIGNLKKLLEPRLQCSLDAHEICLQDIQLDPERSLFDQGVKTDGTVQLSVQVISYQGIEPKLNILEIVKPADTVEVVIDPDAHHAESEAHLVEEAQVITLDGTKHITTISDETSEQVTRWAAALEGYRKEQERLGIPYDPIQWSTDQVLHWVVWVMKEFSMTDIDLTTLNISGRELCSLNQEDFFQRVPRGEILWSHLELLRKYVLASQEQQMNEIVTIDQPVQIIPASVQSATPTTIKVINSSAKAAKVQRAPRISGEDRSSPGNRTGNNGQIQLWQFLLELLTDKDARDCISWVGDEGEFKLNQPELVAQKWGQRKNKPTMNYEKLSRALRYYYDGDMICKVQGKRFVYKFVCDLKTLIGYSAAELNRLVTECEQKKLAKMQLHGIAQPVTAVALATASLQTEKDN
# Procedure, shortened: as §1
# [4] = biological target: T4, ERG (Homo sapiens, UniProt P11308 1-479); conditions: protein: recombinant; tags: N-terminal GST; dsDNA, one strand shown
# T4 sequence: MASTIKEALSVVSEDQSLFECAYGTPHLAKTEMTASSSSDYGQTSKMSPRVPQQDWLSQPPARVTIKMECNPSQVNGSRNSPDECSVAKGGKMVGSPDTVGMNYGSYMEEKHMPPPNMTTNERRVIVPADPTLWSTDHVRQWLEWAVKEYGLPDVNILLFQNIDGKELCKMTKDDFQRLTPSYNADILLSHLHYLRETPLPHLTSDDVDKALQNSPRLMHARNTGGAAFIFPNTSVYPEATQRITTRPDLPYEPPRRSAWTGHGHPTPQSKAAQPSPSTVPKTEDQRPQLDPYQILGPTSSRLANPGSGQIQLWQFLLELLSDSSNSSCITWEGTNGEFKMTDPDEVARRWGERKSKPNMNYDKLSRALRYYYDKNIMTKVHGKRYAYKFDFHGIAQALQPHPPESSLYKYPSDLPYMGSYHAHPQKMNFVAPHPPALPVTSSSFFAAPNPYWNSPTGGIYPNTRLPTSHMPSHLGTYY
# Procedure, shortened: as §1
# [5] = biological target: ELF1 (Homo sapiens, UniProt P32519 1-619); conditions: protein: recombinant; tags: N-terminal GST; dsDNA, one strand shown
# Chain of ELF1 (P32519 whole entry): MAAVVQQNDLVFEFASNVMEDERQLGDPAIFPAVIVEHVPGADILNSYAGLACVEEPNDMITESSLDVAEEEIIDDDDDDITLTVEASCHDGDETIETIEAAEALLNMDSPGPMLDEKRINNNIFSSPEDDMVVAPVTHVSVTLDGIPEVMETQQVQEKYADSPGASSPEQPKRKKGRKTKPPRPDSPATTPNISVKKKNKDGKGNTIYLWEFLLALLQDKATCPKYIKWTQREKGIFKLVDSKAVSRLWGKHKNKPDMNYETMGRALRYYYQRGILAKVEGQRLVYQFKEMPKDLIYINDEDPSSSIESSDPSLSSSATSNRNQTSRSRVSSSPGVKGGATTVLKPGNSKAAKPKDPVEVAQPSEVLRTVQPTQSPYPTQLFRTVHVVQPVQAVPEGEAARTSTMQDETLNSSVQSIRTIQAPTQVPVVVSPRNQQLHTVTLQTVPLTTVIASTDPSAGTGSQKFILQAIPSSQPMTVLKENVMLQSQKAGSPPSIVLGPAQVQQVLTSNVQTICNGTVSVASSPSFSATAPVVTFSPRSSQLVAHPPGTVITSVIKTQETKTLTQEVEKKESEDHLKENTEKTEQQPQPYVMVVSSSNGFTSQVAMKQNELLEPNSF
# Procedure, shortened: as §1
# [6] = biological target: T5, EHF (Homo sapiens, UniProt Q9NZC4 1-300); conditions: protein: recombinant; tags: N-terminal GST; dsDNA, one strand shown
# T5 sequence: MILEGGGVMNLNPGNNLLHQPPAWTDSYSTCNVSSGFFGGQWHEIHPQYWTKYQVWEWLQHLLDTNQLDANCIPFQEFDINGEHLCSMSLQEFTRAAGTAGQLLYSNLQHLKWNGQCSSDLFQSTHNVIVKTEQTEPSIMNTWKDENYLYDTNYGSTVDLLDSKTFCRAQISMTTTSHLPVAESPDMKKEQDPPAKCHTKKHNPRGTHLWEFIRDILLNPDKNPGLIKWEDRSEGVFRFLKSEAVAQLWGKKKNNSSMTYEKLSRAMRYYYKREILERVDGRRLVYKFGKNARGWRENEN
# Procedure, shortened: as §1
# [7] = biological target: SPI1 (Homo sapiens, UniProt P17947 1-270); conditions: protein: recombinant; tags: N-terminal GST; dsDNA, one strand shown
# Procedure, shortened: as §1
# [8] = biological target: SPIB (Homo sapiens, UniProt Q01892 1-262); conditions: protein: recombinant; tags: N-terminal GST; dsDNA, one strand shown
# Chain of SPIB (Q01892 whole entry): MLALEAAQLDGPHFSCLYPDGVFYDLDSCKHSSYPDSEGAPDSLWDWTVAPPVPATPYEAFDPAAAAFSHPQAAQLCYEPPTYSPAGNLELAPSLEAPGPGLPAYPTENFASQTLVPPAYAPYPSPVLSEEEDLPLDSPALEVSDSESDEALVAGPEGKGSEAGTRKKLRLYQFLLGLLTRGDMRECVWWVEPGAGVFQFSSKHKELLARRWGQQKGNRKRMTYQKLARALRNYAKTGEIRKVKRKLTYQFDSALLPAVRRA
# Procedure, shortened: as §1
# [9] = biological target: T6, ELK3 (Homo sapiens, UniProt P41970 1-407); conditions: protein: recombinant; tags: N-terminal GST; dsDNA, one strand shown
# T6 sequence: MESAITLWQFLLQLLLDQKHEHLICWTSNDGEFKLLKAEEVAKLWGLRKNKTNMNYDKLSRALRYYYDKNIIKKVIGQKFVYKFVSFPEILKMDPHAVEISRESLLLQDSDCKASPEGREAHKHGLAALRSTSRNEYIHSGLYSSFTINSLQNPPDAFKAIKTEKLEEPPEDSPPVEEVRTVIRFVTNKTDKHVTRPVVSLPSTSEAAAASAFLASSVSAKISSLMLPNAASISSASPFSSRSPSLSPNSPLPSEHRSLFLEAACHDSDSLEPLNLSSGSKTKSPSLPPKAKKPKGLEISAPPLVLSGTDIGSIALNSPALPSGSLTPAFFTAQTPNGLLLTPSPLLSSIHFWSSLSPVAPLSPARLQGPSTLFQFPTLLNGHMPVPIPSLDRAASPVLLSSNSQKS
# Procedure, shortened: as §1
# [10] = biological target: T7, FEV (Homo sapiens, UniProt Q99581 1-238); conditions: protein: recombinant; tags: N-terminal GST; dsDNA, one strand shown
# T7 sequence: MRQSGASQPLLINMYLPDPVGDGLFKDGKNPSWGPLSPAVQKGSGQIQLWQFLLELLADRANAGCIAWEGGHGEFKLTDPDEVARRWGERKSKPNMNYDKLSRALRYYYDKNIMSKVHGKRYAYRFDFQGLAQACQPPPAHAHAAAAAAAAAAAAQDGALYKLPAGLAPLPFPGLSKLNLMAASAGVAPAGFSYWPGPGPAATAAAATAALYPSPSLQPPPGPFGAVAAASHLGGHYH
# Procedure, shortened: as §1
# [11] = biological target: ETV5 (Homo sapiens, UniProt P41161 1-510); conditions: protein: recombinant; tags: N-terminal GST; dsDNA, one strand shown
# Chain of ETV5 (P41161 whole entry): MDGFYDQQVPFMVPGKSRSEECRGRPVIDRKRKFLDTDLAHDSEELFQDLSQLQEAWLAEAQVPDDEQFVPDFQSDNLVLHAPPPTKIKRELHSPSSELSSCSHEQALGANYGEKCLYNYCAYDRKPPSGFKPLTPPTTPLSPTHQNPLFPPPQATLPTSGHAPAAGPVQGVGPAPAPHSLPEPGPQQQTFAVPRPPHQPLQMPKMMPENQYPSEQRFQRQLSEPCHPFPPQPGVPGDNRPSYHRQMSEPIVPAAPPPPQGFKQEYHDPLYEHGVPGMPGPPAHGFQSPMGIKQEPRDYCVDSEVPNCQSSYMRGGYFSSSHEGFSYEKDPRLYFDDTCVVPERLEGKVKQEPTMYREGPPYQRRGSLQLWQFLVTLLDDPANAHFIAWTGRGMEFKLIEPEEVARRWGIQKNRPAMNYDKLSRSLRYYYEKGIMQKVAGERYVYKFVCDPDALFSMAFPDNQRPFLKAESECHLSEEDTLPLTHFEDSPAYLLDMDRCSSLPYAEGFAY
# Procedure, shortened: as §1
# [12] = biological target: HSF1 (Homo sapiens, UniProt Q00613 1-529); conditions: protein: recombinant; tags: N-terminal GST; chain copies: 3; dsDNA, one strand shown
# Chain of HSF1 (Q00613 whole entry): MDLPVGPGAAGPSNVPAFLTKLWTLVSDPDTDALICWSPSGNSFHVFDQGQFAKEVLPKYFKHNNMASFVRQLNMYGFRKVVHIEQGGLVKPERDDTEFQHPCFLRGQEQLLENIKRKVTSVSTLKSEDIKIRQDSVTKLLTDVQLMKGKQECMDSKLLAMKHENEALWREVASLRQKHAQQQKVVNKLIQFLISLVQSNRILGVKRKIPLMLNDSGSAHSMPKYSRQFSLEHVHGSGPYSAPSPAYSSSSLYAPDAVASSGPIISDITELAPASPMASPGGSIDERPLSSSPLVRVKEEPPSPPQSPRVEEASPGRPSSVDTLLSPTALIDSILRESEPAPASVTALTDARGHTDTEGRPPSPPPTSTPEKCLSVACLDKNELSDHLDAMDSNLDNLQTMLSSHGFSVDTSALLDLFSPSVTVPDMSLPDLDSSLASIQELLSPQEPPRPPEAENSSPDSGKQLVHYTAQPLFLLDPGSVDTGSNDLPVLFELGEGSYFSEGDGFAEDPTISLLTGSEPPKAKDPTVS
# Procedure, shortened: as §1
# [13] = biological target: T8, SPIC (Homo sapiens, UniProt Q8N5J4 1-248); conditions: protein: recombinant; tags: N-terminal GST; dsDNA, one strand shown
# T8 sequence: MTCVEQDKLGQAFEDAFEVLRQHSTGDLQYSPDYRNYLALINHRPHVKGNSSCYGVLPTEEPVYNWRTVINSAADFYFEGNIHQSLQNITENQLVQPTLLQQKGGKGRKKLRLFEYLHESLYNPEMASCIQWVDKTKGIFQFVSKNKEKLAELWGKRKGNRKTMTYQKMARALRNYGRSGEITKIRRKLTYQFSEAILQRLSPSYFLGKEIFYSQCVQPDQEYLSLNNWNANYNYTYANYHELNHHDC
# Procedure, shortened: as §1
# [14] = biological target: ELF4 (Homo sapiens, UniProt Q99607 1-663); conditions: protein: recombinant; tags: N-terminal GST; dsDNA, one strand shown
# Chain of ELF4 (Q99607 whole entry): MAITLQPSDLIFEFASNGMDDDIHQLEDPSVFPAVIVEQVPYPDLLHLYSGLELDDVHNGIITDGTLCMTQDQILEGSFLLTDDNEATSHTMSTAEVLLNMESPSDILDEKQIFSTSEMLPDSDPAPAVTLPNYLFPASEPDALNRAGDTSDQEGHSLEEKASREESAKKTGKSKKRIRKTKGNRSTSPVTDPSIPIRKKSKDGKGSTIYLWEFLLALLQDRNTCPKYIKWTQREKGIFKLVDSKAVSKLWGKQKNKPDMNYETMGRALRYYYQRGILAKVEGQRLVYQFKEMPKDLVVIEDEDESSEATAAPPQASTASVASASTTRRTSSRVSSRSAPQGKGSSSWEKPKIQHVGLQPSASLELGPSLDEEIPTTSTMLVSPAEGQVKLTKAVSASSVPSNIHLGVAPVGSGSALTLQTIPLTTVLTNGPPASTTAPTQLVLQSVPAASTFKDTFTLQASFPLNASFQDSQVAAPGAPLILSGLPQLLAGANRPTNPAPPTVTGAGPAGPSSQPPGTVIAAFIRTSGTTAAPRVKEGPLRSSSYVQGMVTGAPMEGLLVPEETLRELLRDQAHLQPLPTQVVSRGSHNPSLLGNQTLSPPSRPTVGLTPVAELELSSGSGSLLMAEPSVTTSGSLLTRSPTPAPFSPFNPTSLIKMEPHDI
# Procedure, shortened: as §1
# [15] = biological target: T9, ELK4 (Homo sapiens, UniProt P28324-2 1-405); conditions: protein: recombinant; tags: N-terminal GST; dsDNA, one strand shown
# T9 sequence: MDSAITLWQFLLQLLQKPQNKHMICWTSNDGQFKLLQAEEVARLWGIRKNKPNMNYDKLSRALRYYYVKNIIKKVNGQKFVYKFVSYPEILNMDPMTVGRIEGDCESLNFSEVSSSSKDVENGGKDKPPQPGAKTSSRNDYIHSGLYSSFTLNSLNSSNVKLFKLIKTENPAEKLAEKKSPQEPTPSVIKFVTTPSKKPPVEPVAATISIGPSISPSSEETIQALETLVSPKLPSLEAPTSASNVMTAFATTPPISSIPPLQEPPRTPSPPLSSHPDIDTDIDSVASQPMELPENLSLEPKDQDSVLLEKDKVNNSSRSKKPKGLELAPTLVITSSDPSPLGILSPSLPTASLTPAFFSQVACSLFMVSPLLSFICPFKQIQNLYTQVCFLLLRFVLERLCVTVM
# Procedure, shortened: as §1
# [16] = biological target: T10, ETV2 (Homo sapiens, UniProt O00321 1-342); conditions: protein: recombinant; tags: N-terminal GST; dsDNA, one strand shown
# T10 sequence: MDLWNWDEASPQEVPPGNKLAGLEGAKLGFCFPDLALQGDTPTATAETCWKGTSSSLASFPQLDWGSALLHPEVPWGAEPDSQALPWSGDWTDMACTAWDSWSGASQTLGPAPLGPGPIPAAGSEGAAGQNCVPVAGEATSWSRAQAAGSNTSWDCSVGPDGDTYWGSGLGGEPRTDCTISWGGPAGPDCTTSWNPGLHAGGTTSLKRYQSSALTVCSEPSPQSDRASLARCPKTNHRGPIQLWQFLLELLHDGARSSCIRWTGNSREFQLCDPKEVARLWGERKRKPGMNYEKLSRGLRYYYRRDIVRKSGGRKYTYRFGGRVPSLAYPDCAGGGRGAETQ
# Procedure, shortened: as §1
# [17] = biological target: T11, ELF3 (Homo sapiens, UniProt P78545 1-371); conditions: protein: recombinant; tags: N-terminal GST; dsDNA, one strand shown
# T11 sequence: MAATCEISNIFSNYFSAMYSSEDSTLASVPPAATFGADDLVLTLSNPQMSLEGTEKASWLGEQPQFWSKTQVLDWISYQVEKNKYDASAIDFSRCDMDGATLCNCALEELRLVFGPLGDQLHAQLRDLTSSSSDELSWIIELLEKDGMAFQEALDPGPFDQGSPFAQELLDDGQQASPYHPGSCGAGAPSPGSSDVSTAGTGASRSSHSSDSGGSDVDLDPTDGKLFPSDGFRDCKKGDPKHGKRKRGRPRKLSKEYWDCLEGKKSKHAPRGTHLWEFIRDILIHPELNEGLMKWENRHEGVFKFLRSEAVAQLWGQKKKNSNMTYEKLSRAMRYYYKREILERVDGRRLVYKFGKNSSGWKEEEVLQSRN
# Procedure, shortened: as §1
# [18] = biological target: CRX (Homo sapiens, UniProt O43186 1-299); conditions: protein: recombinant; tags: N-terminal GST; dsDNA, one strand shown
# Chain of CRX (O43186 whole entry): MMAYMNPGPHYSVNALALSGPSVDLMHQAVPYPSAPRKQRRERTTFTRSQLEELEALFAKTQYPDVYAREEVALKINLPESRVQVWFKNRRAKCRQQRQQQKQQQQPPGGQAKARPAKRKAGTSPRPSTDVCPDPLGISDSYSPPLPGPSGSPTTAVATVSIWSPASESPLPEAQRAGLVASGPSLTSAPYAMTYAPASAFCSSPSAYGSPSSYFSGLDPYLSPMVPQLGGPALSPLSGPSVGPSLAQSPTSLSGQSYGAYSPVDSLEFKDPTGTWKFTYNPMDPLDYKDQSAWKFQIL
# Procedure, shortened: as §1
# [19] = biological target: ETV1 (Homo sapiens, UniProt P50549 1-477); conditions: protein: recombinant; tags: N-terminal GST; dsDNA, one strand shown
# Chain of ETV1 (P50549 whole entry): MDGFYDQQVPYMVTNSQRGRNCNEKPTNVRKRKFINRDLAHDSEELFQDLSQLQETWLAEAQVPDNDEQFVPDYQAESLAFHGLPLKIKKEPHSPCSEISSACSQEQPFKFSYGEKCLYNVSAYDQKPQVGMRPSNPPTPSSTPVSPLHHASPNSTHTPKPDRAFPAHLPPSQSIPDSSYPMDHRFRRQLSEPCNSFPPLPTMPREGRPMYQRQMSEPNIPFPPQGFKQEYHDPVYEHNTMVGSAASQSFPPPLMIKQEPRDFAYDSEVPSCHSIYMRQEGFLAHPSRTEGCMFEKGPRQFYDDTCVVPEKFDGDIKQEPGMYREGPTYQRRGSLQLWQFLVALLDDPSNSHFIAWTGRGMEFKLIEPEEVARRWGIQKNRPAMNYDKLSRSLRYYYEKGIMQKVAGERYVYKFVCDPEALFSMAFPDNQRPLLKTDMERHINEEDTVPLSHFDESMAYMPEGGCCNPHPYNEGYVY
# Procedure, shortened: as §1
sequence,measurement,setting,value
TAAACT,binding signal,[1],"1.13 fold enrichment (6-mer frequency, TF over GST control)"
same,binding signal,[2],"1.24 fold enrichment (6-mer frequency, TF over GST control)"
same,binding signal,[3],"1.19 fold enrichment (6-mer frequency, TF over GST control)"
same,binding signal,[4],"1.14 fold enrichment (6-mer frequency, TF over GST control)"
same,binding signal,[5],"1.13 fold enrichment (6-mer frequency, TF over GST control)"
same,binding signal,[6],"1.15 fold enrichment (6-mer frequency, TF over GST control)"
same,binding signal,[7],"1.15 fold enrichment (6-mer frequency, TF over GST control)"
same,binding signal,[8],"1.23 fold enrichment (6-mer frequency, TF over GST control)"
same,binding signal,[9],"1.27 fold enrichment (6-mer frequency, TF over GST control)"
same,binding signal,[10],"1.11 fold enrichment (6-mer frequency, TF over GST control)"
same,binding signal,[11],"1.23 fold enrichment (6-mer frequency, TF over GST control)"
same,binding signal,[12],"1.3 fold enrichment (6-mer frequency, TF over GST control)"
same,binding signal,[13],"1.12 fold enrichment (6-mer frequency, TF over GST control)"
same,binding signal,[14],"1.23 fold enrichment (6-mer frequency, TF over GST control)"
same,binding signal,[15],"1.11 fold enrichment (6-mer frequency, TF over GST control)"
same,binding signal,[16],"1.27 fold enrichment (6-mer frequency, TF over GST control)"
same,binding signal,[17],"1.04 fold enrichment (6-mer frequency, TF over GST control)"
same,binding signal,[18],"1.72 fold enrichment (6-mer frequency, TF over GST control)"
same,binding signal,[19],"1.2 fold enrichment (6-mer frequency, TF over GST control)"
